# Source: PubChem BioAssay (NCI)
# The panel holds about 79,000 compounds, 15% with a hit somewhere; the sample as a whole holds those more often. A number with no mark means an inactive call. The source made the active and inactive calls. No stated cut-off is given here; in the data, active means growth inhibition above about 70%; inactive means the rest. *1 amine or outer side, *2 acyl side, *3 side chain or, on linkers, in order; H or OH if unused. Where a SMILES comes first, the peptide text is derived from it. Bridges are numbered along the chain shown (N, C = ends). [ ]: non-standard residue; d: D form. The star is where a group is joined. ξ: configuration not given here. X16 = CC(C)C(C)C(C(=O)[*:2])N(C)[*:1]; Picolinoyl(3-OH) = O=C(c1ncccc1O)*; NMePhg = CN[CH](C(=O)O)c1ccccc1; Hyp = O=C(O)[CH]1C[CH](O)CN1; Cbz = O=C(OCc1ccccc1)*; Boc = CC(C)(C)OC(=O)*; ξNva = CCCC(N)C(=O)O; Sar = CNCC(=O)O
# Assay: NCI Yeast Anticancer Drug Screen. Data for the rad50 strain (AID 155);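 further: 0% = growth of vehicle-only cultures of the same strain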
# Settings: S. cerevisiae rad50 strain growth inhibition; at 50.0 µM; stronger effect = higher value
# Method in brief: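 Compounds were tested on a yeast strain with an engineered DNA damage repair alteration; the reported value is growth inhibition normalised to vehicle treatment.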
row,Structure (SMILES),growth inhibition
1,O=C(O)CCCCCC1=CCCCC1,11.9%
2,O=C(N/N=C\c1cccc2c([N+](=O)[O-])cccc12)Nc1ccccc1,-30.6%
3,O=C(N/N=C/c1ccccc1)c1c(F)c(F)c(F)c(F)c1F,-27.6%
4,CCOC(=O)C(CC(C)C)NC(=O)C(Cc1ccccc1)NC(=O)CNC(=O)OC(C)(C)C (stereo not drawn) (Boc-Gly-Phe-Leu-OEt; configuration not given here),7.65%
5,Cc1cc(C)[n+](C)c2cc3ccccc3cc12,26.4%
6,CCN(CC)CCCC(C)Nc1ccnc2ccc3nn(C)nc3c12 (stereo not given),-11.6%
7,O=C(O)CSc1cc(Br)c(Br)cc1C(=O)O,6.05%
8,Cc1ccc(S(=O)(=O)Oc2nc3nc4ccccc4nc3nc2OS(=O)(=O)c2ccc(C)cc2)cc1,-3.5%
9,CC(c1ccccc1)n1cnc2c(=S)nc[nH]c21 (stereo not given),17.1%
10,CCN(CC)CC[n+]1ccc2c(C)c3[nH]c4ccccc4c3c(C)c2c1,37.8%
11,Cc1ccc(S(=O)(=O)c2c(N)c3nccn3c3nc4ccccc4nc23)cc1,-52.2%
12,Cc1nc2c(o1)C(=O)c1ccccc1C2=Nc1ccc(N2CCOCC2)cc1,78.9% (active)
13,CC(C)(C)n1c(=O)[nH]c(=O)n1C(C)(C)C,5.75%
14,NS(=O)(=O)c1ccc(C(=O)O)s1,-12.1%
15,CCOC(=O)COc1cc2c(cc1C(C)c1cc(OC)c(OC)c(OC)c1)OCO2 (stereo not given),34.6%
16,Cc1ccccc1CCOC(=O)c1cc([N+](=O)[O-])cc([N+](=O)[O-])c1,-19%
17,CCCCCCCC/C=C\CCCCCCCC(=O)OC,33.5%
18,CN(N=O)C(N)=NC(=O)c1ccccc1,11.4%
19,O=C(Nc1ccccc1)c1ccc2ccccc2n1,-12.7%
20,Oc1ccc(C2=NNC(c3ccc(O)cc3)=NN2)cc1,12.7%

row,Structure (SMILES),growth inhibition
1,COc1ccc(-c2cc(=O)c3ccc(C)nc3[nH]2)cc1,-18.9%
2,CCNC(=O)OCCN1C(=O)C2C3CCC(O3)C2C1=O (stereo not given),5.25%
3,CCCC(NC(=O)OCc1ccccc1)C(=O)NCC(=O)NCC(=O)OC (stereo not drawn) (Cbz-[ξNva]-Gly-Gly-OMe),-30.8%
4,Cc1c(Cl)cccc1NC(=O)c1c(Cl)c(Cl)c(Cl)c(Cl)c1C(=O)O,7.15%
5,COc1cc(C(=O)NNC(=O)C2CCC(=O)N2Cc2ccccc2)cc(OC)c1OC (stereo not given),3.3%
6,Cc1cccc(C)c1NC(=O)C(=O)CC(=O)c1sc(Nc2c(C)cccc2C)nc1C,12.1%
7,CNCC(O)(C(=O)O)C(=O)O,-12.6%
8,CC(C)CC1NC(=O)C(NC(=O)c2ncccc2O)C(C)OC(=O)C(c2ccccc2)N(C)C(=O)C(C)NC(=O)C(C(C)C(C)C)N(C)C(=O)CN(C)C(=O)C2CC(O)CN2C1=O (stereo not given) ({Picolinoyl(3-OH)}-TL[Hyp][Sar][X16]A[NMePhg]; ester 1-C; configuration not given here),15.8%
9,N#CC1=C(O)NC(O)=C(C#N)C12C(=O)Nc1ccccc12,4.1%
10,COc1ccc2c(c1)C(O)C(NCc1ccccc1)C2 (stereo not given),-13.6%
11,O=C(O)C(=O)NCc1cnccn1,10.9%
12,O=S(=O)(O)CCc1ccccc1,1.9%
13,CCOc1ccc(C(C)c2cc3c(cc2OC)OCO3)cc1 (stereo not given),20.7%
14,Nc1nc2[nH]c(=O)cnc2c(=O)[nH]1,-17.8%
15,CC(=O)/C(=C\c1ccc([N+](=O)[O-])o1)C(=O)CCN(C)C,25.1%
16,NC(N)=N/N=C/c1c(Cl)nc2sccn12,-11.4%
17,O=C(NNC(O)C(F)(F)F)c1ccccc1 (stereo not given),12.3%
18,CCOC(=O)C1CCN(S(=O)(=O)c2ccccc2)CC1,3.4%
19,CN(C)C(=S)/N=c1\ssc(=S)n1Cc1cccs1,-11.1%
20,CCOC(=N)CC(=O)Nc1ccccc1CC,17.8%
